Assay [1] concerns Zika virus NS2B-NS3 protease (linked construct). Put plainly: Primary screen NINDS Rhodamine qHTS for Zika virus inhibitors (AID 1347160). Also: nearly all actives have a fitted effect of over 55% in size. Also: potency is read from the fitted curve at half-maximal effect. Put shortly: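 Single-chain NS2B-NS3 protease, 25 nM, pH 8.0; compounds preincubated 15 min. Activity: Rhodamine110 release from 1.5 microM substrate over 15 min, room temperature, data fitted to 4-parameter Hill.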
A general note: In qHTS, concentration-response curves come from the screen itself.

Assay [2] can be described thus: OV-KATE Cancer Cell Toxicity qHTS against the NCATS CANVASS Library (AID 1347345). Summed up: (§1)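 Viability was assessed by adding CellTiter-Glo reagent to treated cultures and reading luminescence after 15min at room temperature. Treatment lasted 72 h at 37 degrees C/5% CO2, using an 11-point series on 1000 cells/well.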
The nature of assay [3]: HPAF-II Cancer Cell Toxicity qHTS against the NCATS CANVASS Library (AID 1347346). Also: series mostly up to about 38 µM; nearly all actives have a fitted effect of over 55% in size. Summed up: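 First, HPAF-II cells are plated (1000 cells/well) and held 4 h at 37 degrees C. Next, compounds are pin-transferred as an 11-point series. After 72 h, CellTiter-Glo is added and luminescence measured.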
Assay [4] can be described thus: OV-SAHO Cancer Cell Toxicity qHTS against the NCATS CANVASS Library (AID 1347348). Also: series mostly up to about 38 µM; nearly all actives have a fitted effect of over 55% in size. Summed up:
as §1

A short description of assay [5]: Panc-1005 Cancer Cell Toxicity qHTS against the NCATS CANVASS Library (AID 1347349). Also: series mostly up to about 38 µM; nearly all actives have a fitted effect of over 60% in size. Summed up:
as §1

A short description of assay [6]: COV-362 Cancer Cell Toxicity qHTS against the NCATS CANVASS Library (AID 1347352). Also: series mostly up to about 38 µM. Summed up: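 First, 1000 cells go into each well and rest for 4 hours. Next, an 11-point dilution range is pinned in. Plates then incubate 72 hours before CellTiter-Glo addition and luminescence reading.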
Assay [7] is described as follows: A2780 Cisplatin Sensitive Ovarian Cancer Cell Toxicity qHTS against the NCATS CANVASS Library (AID 1347353). Also: nearly all actives have a fitted effect of over 60% in size. Summed up: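 Cells are plated at 750 per well and rest for 4 hours. Compounds are added across eleven concentrations, and incubated 72 hours before ATP is quantified by luminescence.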
A short description of assay [8]: HPAF-II 24hr Apoptosis Induction qHTS against the NCATS CANVASS Library (AID 1347356). Summed up:
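Cells seeded at 500 per well, then compounds pin-transferred in an 11-point concentration series. After 24 hours at 37 degrees C, Caspase-Glo 3/7 was added and luminescence measured following 15 min at room temperature.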

Assay [9] is described as follows: HPAF-II 12hr Apoptosis Induction qHTS against the NCATS CANVASS Library (AID 1347358). Put shortly:
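Cells plated at 500 per well are dosed with compound and incubated 12 hours at 37 degrees C. Caspase-Glo 3/7 reagent is added and, after 15 min at room temperature, luminescence proportional to caspase activity is measured.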

Assay [10] in a line: HEK293 24hr Apoptosis Induction qHTS against the NCATS CANVASS Library (AID 1347359). Put shortly: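 Caspase-3/7 activation measured as luminescence from the DEVD-based Caspase-Glo reagent, 15 min at room temperature, following 24-hour compound treatment of HEK293 cells.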
A short description of assay [11]: HPAF-II 18hr Apoptosis Induction qHTS against the NCATS CANVASS Library (AID 1347360). Summed up: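 HPAF-II cells at 500/well were exposed for 18 h at 37 C to an 11-point compound series. Caspase-3/7 activity was read by Caspase-Glo luminescence after 15 min at RT.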
The target in assay [12] is Luciferin 4-monooxygenase (Photinus pyralis) (UniProt P08659). Put plainly: Firefly luciferase counterscreen qHTS: Assay Interference Panel against the NCATS CANVASS Library (AID 1347363). Also: series mostly up to about 57 µM. Summed up: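 Luminescence inhibition readout: compounds (11-point qHTS) sat 15 min at room temperature with substrate mix (0.013 mM luciferin and ATP), then firefly luciferase was added and signal read 5 min later.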
In general terms: A counterscreen serves to expose hits that act by an unwanted route or on another target.

Assay [13] can be described thus: qHTS for ATAD5 Agonist screened against the NCATS CANVASS Library (AID 1347367).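 Also: luciferase reporter driven by ATAD5 which rises upon DNA damage.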 Summed up:
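Luciferase reporter under ATAD5 control, stably integrated in HEK293T cells (2000/well). Compounds (11 points) incubated 16 h at 37C; viability read first by CellTiter-Fluor, then luminescence reporting ATAD5 activation. MMS positive control.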

The nature of assay [14]: MCF7 Cancer Cell Toxicity qHTS against the NCATS CANVASS Library (AID 1347369). Summed up: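 MCF7 cells (500/well) were exposed 72 h at 37 °C to compounds in an 11-point series. Viability was read as ATP content by CellTiterGlo luminescence.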
A short description of assay [15]: J3T Cancer Cell Toxicity qHTS against the NCATS CANVASS Library (AID 1347371). Summed up:
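Luminescence from CellTiterGlo, reporting cellular ATP, serves as the viability measure after 72 hr compound treatment of J3T canine glioma cells seeded at 500 cells/well.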

Assay [16] can be described thus: qHTS for Inflammasome Signaling Inhibitors: IL-1-beta AlphaLISA screen against the NCATS CANVASS Library (AID 1347379).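 Also: human THP-1 cells primed with LPS then triggered with ATP.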 Summed up: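 Secreted IL-1B from human THP-1 cells quantified by AlphaLISA 16 hr after compound addition (final up to 57.5 uM). A 1 hr compound pretreatment preceded inflammasome activation with 250 ng/mL LPS plus 1.25 mM ATP (final).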

Unmarked numbers belong to inactive results. Records with an inconclusive call do not appear. The source made the active and inactive calls. Calls follow the shape of the dose curve; as a rule, active = well fitted curve in the direction sought with a large enough effect; inconclusive = small, poorly fitted or top-dose-only effect, or another doubt; inactive = no such curve, though single readings can be large; an effect the other way counts as inactive or inconclusive.

Luciferin 4-monooxygenase (Photinus pyralis), sequence (P08659 whole entry, looked up): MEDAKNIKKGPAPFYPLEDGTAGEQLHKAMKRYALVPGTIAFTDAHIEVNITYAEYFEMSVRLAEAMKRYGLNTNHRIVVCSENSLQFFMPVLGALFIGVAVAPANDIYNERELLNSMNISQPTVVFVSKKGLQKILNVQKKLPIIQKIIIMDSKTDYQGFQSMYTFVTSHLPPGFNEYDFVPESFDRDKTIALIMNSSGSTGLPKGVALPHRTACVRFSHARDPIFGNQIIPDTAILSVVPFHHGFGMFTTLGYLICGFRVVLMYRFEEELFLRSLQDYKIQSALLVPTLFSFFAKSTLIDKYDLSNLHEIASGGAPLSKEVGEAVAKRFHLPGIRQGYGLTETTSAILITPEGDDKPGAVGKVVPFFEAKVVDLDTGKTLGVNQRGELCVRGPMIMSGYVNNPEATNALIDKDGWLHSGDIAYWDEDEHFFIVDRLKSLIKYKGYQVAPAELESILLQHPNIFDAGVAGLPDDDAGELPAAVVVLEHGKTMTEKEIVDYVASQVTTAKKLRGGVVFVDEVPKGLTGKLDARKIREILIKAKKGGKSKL

For `O=C1c2c(O)cc(O)cc2O[C@@H](c2ccc(O)cc2)[C@@H]1c1c(O)cc(O)c2c(=O)cc(-c3ccc(O)c(O)c3)oc12`, in assay [1], the Potency is 3.92 µM (active). The Potency entry in assay [2], in [3], in assay [4], in [5], in assay [6] and in [7] was “inactive” each time. Besides, the Potency result in [9], in assay [10], in assay [11], in assay [12], in [13] and in assay [14] was “inactive” in each case. For the same compound, the Potency entry in assay [15] and in [16] was “inactive” each time. For the same compound, the result in assay [8] was inactive.

With `O=C(O)[C@@]12CO[C@@]3(O)C4CCN(CC[C@H]31)[C@H]4c1c2[nH]c2ccccc12`, the Potency entry in [1], in assay [2], in assay [3], in [4], in assay [5] and in [6] was “inactive” throughout. In addition, the Potency entry in assay [7], in [9], in assay [10], in [11], in assay [12] and in [13] was “inactive” in each case. For the same compound, the Potency result in assay [14], in assay [15] and in assay [16] was “inactive” each time. In addition, the compound was called inactive in assay [8].

Take `C1=C2CCCN[C@@H]2[C@@H]2CCN3CCCC[C@@H]3[C@H](C1)C2`: the Potency entry in assay [1], in [2], in assay [3], in assay [4], in assay [5] and in assay [6] was “inactive” each time. Also, the Potency result in assay [7], in assay [9], in assay [10], in [11], in assay [12] and in assay [13] was “inactive” each time. Further, the Potency entry in assay [14], in [15] and in assay [16] was “inactive” throughout. Besides, the outcome in assay [8] was inactive.

In the case of `C[C@@H]1C(=O)[C@]23CC[C@H]1C[C@]21O[C@H]2C(C)(C)C=CC(=O)[C@@]23COC1=O`, in [1], the Potency is 62.1 µM (active). In addition, the Potency result in [2], in assay [3], in assay [4], in assay [5], in assay [6] and in assay [7] was “inactive” throughout. In addition, the Potency result in assay [9], in assay [10], in assay [11], in [12], in assay [13] and in assay [14] was “inactive” throughout. The Potency entry in assay [15] and in [16] was “inactive” in each case. Further, in assay [8], the compound was classed as inactive.

`CC1(C)CCC[C@]2(C)[C@@H]1CC[C@@]13C[C@@H](CC[C@H]12)C(C)(O)C3` (stereo not given in full): in assay [1], the Potency is 44 µM (active). Besides, the Potency entry in assay [2], in assay [3], in assay [4], in assay [5], in assay [6] and in assay [7] was “inactive” in each case. For the same compound, the Potency entry in [9], in assay [10], in [11], in [12], in assay [13] and in assay [14] was “inactive” in each case. Also, the Potency result in [15] and in assay [16] was “inactive” each time. Moreover, the compound was called inactive in [8].

The record behind these values is PubChem BioAssay (NCATS).
